Test results: PubChem BioAssay (NCATS)
Records with an inconclusive call do not appear. Calls of active or inactive are those of the source. The call rests on the fitted dose curve; in most records, active means well fitted curve in the direction sought with a large enough effect; inconclusive means small, poorly fitted or top-dose-only effect, or another doubt; inactive means no such curve, though single readings can be large; an effect the other way counts as inactive or inconclusive.

Tests used:
[1] = molecular target: Cytochrome P450 3A7 (Homo sapiens) (UniProt P24462); test: Cytochrome P450 family 3 subfamily A member 7 (CYP3A7) small molecule antagonists: luciferase biochemical qHTS assay (AID 1963596); further: on the % scale 0 is the no-effect control and ±100 the full control effect; nearly all actives have a fitted effect of over 40% in size
How it was run: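 Recombinant CYP3A7 P450-Glo luminescent assay: enzyme-proluciferin substrate mix preincubated with compound 10 min at room temperature, reaction started with NADPH regeneration system for 1 h. Luciferin detected by luminescence; ketoconazole as positive control.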

[2] = Quantitative highthroughput screen to assess conditional lethalithy of NOMO1 cells grown in RPMI1640 with untreated serum (RPMI+s) (AID 1963876); further: potency means the concentration at half of the fitted maximal effect; nearly all actives have a fitted effect of over 35% in size
How it was run: (§1)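 Each medium arm—HPLM with 10% dialyzed FBS, or RPMI1640 with 5 mM glucose and 10% untreated or dialyzed FBS—was screened against an 11-point, 3-fold compound titration for 48 h at 37 °C, with CellTiter-Glo luminescence as endpoint.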

[3] = Quantitative highthroughput screen to assess conditional lethalithy of NOMO1 cells grown in RPMI1640 with dialyzed fetal bovine serum (RPMI+ds) (AID 1963877); further: potency means the concentration at half of the fitted maximal effect; nearly all actives have a fitted effect of over 30% in size
How it was run: as §1

[4] = Quantitative highthroughput screen to assess conditional lethalithy of P12 Ichikawa cells grown in Human Plasma-Like Medium with dialyzed fetal bovine serum (HPLM+ds) (AID 1963879); settings: Potency: viability; further: potency means the concentration at half of the fitted maximal effect; nearly all actives have a fitted effect of over 35% in size
How it was run: as §1

[5] = Quantitative highthroughput screen to assess conditional lethalithy of P12 Ichikawa cells grown in RPMI1640 with untreated serum (RPMI+s) (AID 1963881); settings: Potency: viability; further: potency means the concentration at half of the fitted maximal effect; nearly all actives have a fitted effect of over 35% in size
How it was run: as §1

[6] = Cellular viability qHTS for adrenocortical cancer (ACC) cell line SW-13 (AID 1963989); settings: SW-13 ACC cells viability, CellTiter-Glo, 48 h; activity (max response): hits give low values; further: nearly all actives have a fitted effect of over 65% in size; further: potency means the concentration at half of the fitted maximal effect;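 on activity (max response): cells grown in serum-free medium with ITS supplement; on the % scale 0 is the no-effect control and ±100 the full control effect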
How it was run: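 Viability was read as CellTiter-Glo luminescence after 48 h compound treatment (up to 46 uM final) of SW-13 cells grown serum-free; titration curves were fit with a four-parameter logistic model to give IC50 and efficacy.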

[7] = Cellular viability qHTS for adrenocortical cancer (ACC) cell line NCI-H295R (AID 1963990); further: nearly all actives have a fitted effect of over 60% in size; further: potency means the concentration at half of the fitted maximal effect
How it was run: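 CellTiter-Glo ATP luminescence, read 48 h after compound addition, measured viability of NCI-H295R adrenocortical cells grown serum-free with ITS. Final concentrations spanned up to 46 uM. Data normalized to DMSO and doxorubicin, fitted for IC50 and maximal response.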

Chain of Cytochrome P450 3A7 (Homo sapiens) (P24462 whole entry, looked up): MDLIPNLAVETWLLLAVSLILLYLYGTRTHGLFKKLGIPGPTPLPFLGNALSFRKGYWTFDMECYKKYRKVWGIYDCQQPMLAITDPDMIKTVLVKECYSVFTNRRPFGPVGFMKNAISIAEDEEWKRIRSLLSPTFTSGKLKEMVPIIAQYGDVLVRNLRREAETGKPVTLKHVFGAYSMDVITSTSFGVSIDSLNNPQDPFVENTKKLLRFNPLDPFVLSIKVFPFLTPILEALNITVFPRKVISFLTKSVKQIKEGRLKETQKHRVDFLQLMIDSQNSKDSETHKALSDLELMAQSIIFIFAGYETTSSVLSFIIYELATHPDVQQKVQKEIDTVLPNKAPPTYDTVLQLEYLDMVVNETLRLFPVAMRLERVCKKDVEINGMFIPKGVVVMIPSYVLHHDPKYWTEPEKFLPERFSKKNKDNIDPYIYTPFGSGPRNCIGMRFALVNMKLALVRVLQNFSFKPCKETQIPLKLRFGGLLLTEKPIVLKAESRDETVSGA

COc1cc(Nc2ncc3c(n2)-c2ccc(Cl)cc2C(c2c(F)cccc2OC)=NC3)ccc1C(=O)O
inactive: Potency [1]
active: Potency [2] 83.3 nM | Potency [3] 66.2 nM | Potency [4] 74.3 nM | Potency [5] 59 nM | Potency [6] 31600 nM | Potency [7] 2240 nM

Cc1ccc(S(=O)(=O)NC(=O)NC2CCCC2)cc1
inactive: Potency [1] | activity (max response) [6] 10.7% | Potency [7]

O=C(O)Cc1ccc2c(c1)C(=O)c1ccccc1CO2
inactive: Potency [1] | activity (max response) [6] 11.3% | Potency [7]

Nc1ncnc2c1ncn2Cc1c(F)cccc1Cl
inactive: Potency [1] | activity (max response) [6] 6.36% | Potency [7]

Cc1c(N(C)CS(=O)(=O)O)c(=O)n(-c2ccccc2)n1C
inactive: Potency [1] | activity (max response) [6] 3.83% | Potency [7]

C[C@@H]1CC[C@@]2(OC1)O[C@H]1C[C@H]3[C@@H]4CC[C@H]5C[C@@H](O)CC[C@]5(C)[C@H]4CC(=O)[C@]3(C)[C@H]1[C@@H]2C
inactive: activity change, negative = inhibition [1] -8.63% [at 4.83 µM] | activity (max response) [6] 5.1%
